Values joined by “and” are separate entries in the source; they are usually repeats but may differ in a detail not shown here. Equal entries are not always repeated. Screen size: about 5,500 compounds; about 2,000 (36%) were called active. About 18% were inconclusive and are not listed. No stated cut-off is given here; in the data, active means normalized growth mostly below about 0.91 (no sharp cut-off); inconclusive means no clear call, values can overlap the other calls; inactive means mostly above about 0.92. The list shows a part of the results.
Assay: chemical genetic growth profiling, strain panel (AID 1159580);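 further: tested at 20 µM; growth read once vehicle control cultures reached saturation at 30 °C; 1 = growth at the plate median or of vehicle wells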
Conditions: S. cerevisiae deletion strains, growth OD

Measured: normalized growth

CCC(Cc1c(I)cc(I)c(N)c1I)C(=O)O (stereo not given)
1 (inactive) and 0.148 (active): locus YHR030C, strain SLT2, stronger effect = lower value
active: locus YAL026C, strain drs2, stronger effect = lower value 0.889 | locus YBR009C, strain hhf1, stronger effect = lower value 0.861 | locus YCL011C, strain gbp2, stronger effect = lower value 0.905 | locus YCL069W, strain vba3, stronger effect = lower value 0.907 | locus YDR137W, strain rgp1, stronger effect = lower value 0.71 | locus YDR392W, strain spt3, stronger effect = lower value 0.711 | locus YHR079C, strain IRE1, stronger effect = lower value 0.135 | locus YJL164C, strain tpk1, stronger effect = lower value 0.903 | locus YJR066W, strain TOR1, stronger effect = lower value 0.0664
0.993 (inactive) and 0.112 (active): locus YJL095W, strain BCK1, stronger effect = lower value
inactive: locus YAL013W, strain DEP1, stronger effect = lower value 0.979 | locus YAL021C, strain ccr4, stronger effect = lower value 0.934 | locus YAL030W, strain snc1, stronger effect = lower value 0.945 | locus YBL061C, strain skt5, stronger effect = lower value 0.955 | locus YBR021W, strain FUR4, stronger effect = lower value 1.03 | locus YBR023C, strain chs3, stronger effect = lower value 0.935 | locus YBR171W, strain sec66, stronger effect = lower value 0.921 | locus YBR229C, strain ROT2, stronger effect = lower value 0.989 | locus YBR231C, strain swc5, stronger effect = lower value 0.977 | locus YBR279W, strain paf1, stronger effect = lower value 0.945 | locus YCL016C, strain dcc1, stronger effect = lower value 0.934 | locus YCL029C, strain bik1, stronger effect = lower value 0.997 | locus YCR088W, strain abp1, stronger effect = lower value 0.935 | locus YDL005C, strain med2, stronger effect = lower value 0.95 | locus YDL035C, strain GPR1, stronger effect = lower value 1 | locus YDL040C, strain nat1, stronger effect = lower value 0.96 | locus YDL074C, strain BRE1, stronger effect = lower value 1.01 | locus YDL101C, strain DUN1, stronger effect = lower value 1.01 | locus YDL134C, strain PPH21, stronger effect = lower value 1.01 | locus YDL192W, strain arf1, stronger effect = lower value 0.997 | locus YDR001C, strain nth1, stronger effect = lower value 0.927 | locus YDR069C, strain doa4, stronger effect = lower value 0.951 | locus YDR101C, strain arx1, stronger effect = lower value 1 | locus YDR150W, strain NUM1, stronger effect = lower value 1.01 | locus YDR159W, strain sac3, stronger effect = lower value 0.895 | locus YDR162C, strain NBP2, stronger effect = lower value 0.982 | locus YDR195W, strain ref2 0.992 | locus YDR297W, strain sur2, stronger effect = lower value 0.954 | locus YDR318W, strain mcm21, stronger effect = lower value 1 | locus YDR334W, strain swr1, stronger effect = lower value 0.942 | locus YDR335W, strain msn5, stronger effect = lower value 0.947 | locus YDR388W, stronger effect = lower value 0.996 | locus YDR502C, strain sam2, stronger effect = lower value 0.991 | locus YEL003W, strain gim4, stronger effect = lower value 0.934 | locus YEL037C, strain rad23, stronger effect = lower value 0.947 | locus YEL061C, strain CIN8 (second series), stronger effect = lower value 0.942 | locus YEL061C, strain CIN8, stronger effect = lower value 0.994 | locus YER015W, strain faa2, stronger effect = lower value 0.977 | locus YER016W, strain bim1, stronger effect = lower value 0.927 | locus YER110C, stronger effect = lower value 1 | locus YER111C, strain swi4, stronger effect = lower value 0.925 | locus YER155C, strain BEM2 (second series), stronger effect = lower value 0.94 | locus YER155C, strain BEM2, stronger effect = lower value 1 | locus YER167W, strain BCK2, stronger effect = lower value 0.998 | locus YFR010W, strain ubp6, stronger effect = lower value 0.985 | locus YGL078C, strain dbp3, stronger effect = lower value 0.997 | locus YGL086W, strain mad1, stronger effect = lower value 0.986 | locus YGL167C, strain pmr1, stronger effect = lower value 0.928 | locus YGL173C, strain kem1, stronger effect = lower value 0.936 | locus YGL227W, strain vid30, stronger effect = lower value 0.949 | locus YGL240W, strain doc1, stronger effect = lower value 0.99 | locus YGL248W, strain PDE1, stronger effect = lower value 1 | locus YGL253W, strain hxk2, stronger effect = lower value 0.921 | locus YGR078C, strain PAC10, stronger effect = lower value 1.01 | locus YGR135W, strain pre9, stronger effect = lower value 1 | locus YGR229C, strain SMI1, stronger effect = lower value 1.02 | locus YGR252W, strain gcn5, stronger effect = lower value 1.04 | locus YHR013C, strain ard1, stronger effect = lower value 0.852 | locus YHR027C, strain rpn1, stronger effect = lower value 0.927 | locus YHR079C, strain IRE1 (second series), stronger effect = lower value 1 | locus YHR094C, strain hxt1, stronger effect = lower value 1 | locus YHR129C, strain ARP1, stronger effect = lower value 0.957 | locus YHR142W, strain chs7, stronger effect = lower value 0.912 | locus YHR200W, strain rpn10, stronger effect = lower value 1 | locus YIL066C, strain RNR3, stronger effect = lower value 1 | locus YIL073C, strain SPO22, stronger effect = lower value 1.04 | locus YIL125W, strain kgd1, stronger effect = lower value 0.992 | locus YIR030C, strain dcg1, stronger effect = lower value 0.996 | locus YJL092W, strain hpr5, stronger effect = lower value 0.942 | locus YJL095W, strain BCK1 (second series), stronger effect = lower value 0.959 | locus YJL115W, strain asf1, stronger effect = lower value 0.954 | locus YJL129C, strain trk1, stronger effect = lower value 0.931 | locus YJL134W, strain LCB3, stronger effect = lower value 1 | locus YJL154C, strain vps35, stronger effect = lower value 0.935 | locus YJL166W, strain qcr8, stronger effect = lower value 0.949 | locus YJL168C, strain set2, stronger effect = lower value 0.999 | locus YJL187C, strain SWE1 (second series), stronger effect = lower value 1.01 | locus YJR043C, strain POL32, stronger effect = lower value 1.03 | locus YJR075W, strain HOC1, stronger effect = lower value 1.02

— PubChem BioAssay AID1159580 (chemical genetic matrix, 2015)
